# According to PubChem BioAssay (NCI):
# The panel holds about 83,000 compounds, 20% with a hit somewhere; the sample as a whole holds those more often.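 96-well plates, one dose, 48 hours. Percent growth reported; active if below 10.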 The source made the active and inactive calls.
# Test system: EKVX NSCLC
# Test: NCI-60 one-dose screen, 48 h (100 = growth as untreated, 0 = no growth, -100 = all killed)
# Settings: 10 µM unless noted
row,Structure (SMILES),growth
1,CCOC(=O)c1sc(/N=C2\NC(=O)/C(=C/c3ccc(N4CCN(C)CC4)cc3)S2)nc1C,96.7% (inactive)
2,Cc1cc(C)c2nc(Nc3nc(C)c(C)c(=O)[nH]3)nc(C)c2c1,12.4% (inactive)
3,CCOC(=O)C1=C(C)n2nc(CC#N)c(C#N)c2NC1c1ccc(Cl)cc1 (centres undefined),89% (inactive)
4,COc1ccc2oc(=O)cc(-c3nc4ccc(N)cc4[nH]3)c2c1,82.2% (inactive)
5,CCOC(=O)NCCc1nc2c([nH]1)c(=O)n(C)c(=O)n2C,99.7% (inactive)
6,NC(=O)C(O)(c1ccccc1)c1ccccc1,100% (inactive)
7,O=C1Nc2ccc(Cl)cc2/C1=N/c1nc(-c2ccc(F)cc2)cs1,44.5% (inactive)
8,Cc1nnc(/N=C2\NC(=O)/C(=C/c3ccsc3)S2)s1,93.6% (inactive)
9,N#Cc1ccc(C2C3=C(CCCC3=O)OC3=C2C(=O)c2ccccc2C3=O)cc1 (centres undefined),63.1% (inactive)
10,COCCOCCOCc1n(Cc2ccc3ccccc3c2)c2ccccc2[n+]1Cc1ccc2ccccc2c1,47.4% (inactive)
11,CC1(C)CC[C@]2(c3nnc(-c4ccncc4)o3)CC[C@]3(C)C(=CC[C@@H]4[C@@]5(C)CCC(=O)C(C)(C)[C@@H]5CC[C@]43C)[C@@H]2C1,76.3% (inactive)
12,O=c1[nH]c(-c2cccc(F)c2)cc2cc(F)ccc12,39.3% (inactive)
13,Cc1ccccc1NC(=O)c1sc2nc(C)c(C(C)O)cc2c1N (centres undefined),75.7% (inactive)
14,O=C1NN(c2ccccc2)C(c2ccc(Cl)cc2)N2CCC[C@H]12 (some centres undefined),94.8% (inactive)
15,COc1ccc(Nc2cc(NC(=O)CNc3cc(OC)c(Cl)c(OC)c3Cl)ncn2)cc1,72.2% (inactive)
16,O=C(Nc1nc(-c2ccccc2Cl)cs1)c1cc(-c2ccc(Br)cc2)nc2ccccc12,35.6% (inactive)
17,Cn1cc(-c2ccc3c(c2)ncn3-c2ccc(CC(=O)Nc3cc(C(C)(C)C)on3)cc2)cn1,20.5% (inactive)
18,CCOC(=O)CC[C@H](NC(=O)c1ccc(NC)c2ccccc12)C(=O)OCC,89.4% (inactive)
19,CCO/C=N/S(=O)(=O)c1cc2c(cc1Cl)NC=NS2(=O)=O,103% (inactive)

row,Structure (SMILES),growth
1,C#Cc1ccccc1NC(=O)c1sc2nc3c(cc2c1N)CCCCC3,84.8% (inactive)
2,COc1ccc(NC(=O)Nc2ccc(Nc3nc(C)cc(Nc4ccc(C)cc4)n3)cc2)cc1,-70.9% (active)
3,C[C@]12CC[C@@H]3c4ccc(O)cc4CC[C@H]3[C@@H]1C[C@H](O)C2,44% (inactive)
4,O=CN1N=C(c2ccc(Cl)cc2)CC1c1cccc(Nc2ccnc3cc(C(F)(F)F)ccc23)c1 (centres undefined),58.7% (inactive)
5,O=[N+]([O-])c1ccc(N=Nc2c(O)c(N=Nc3cc([N+](=O)[O-])cc([N+](=O)[O-])c3O)cc(N=Nc3cc(S(=O)(=O)O)cc4cc(S(=O)(=O)O)cc(O)c34)c2O)cc1,102% (inactive)
6,CCOCc1nc2ccccc2c(=O)[nH]1,95.8% (inactive)
7,Nc1n[nH]c2cccc(C#Cc3cccc(NC(=O)c4cc(N5CCOCC5)cc(C(F)(F)F)c4)c3)c12,59.9% (inactive)
8,COc1ccc2[nH]c(=O)c(/C=C/C(=O)c3ccccc3OC)cc2c1,37.8% (inactive)
9,N#Cc1c(-c2ccc(F)cc2)nc(N/N=C/c2cccc(O)c2)nc1N1CCOCC1,86.9% (inactive)
10,COc1ccc2[nH]c3nc4cnccc4cc3c2c1,72.2% (inactive)
11,COc1cc2c(cc1OC)C(Sc1ccc(Cl)cc1)c1c(nc(N)c(C#N)c1N)O2 (centres undefined),1.68% (active)
12,C=C1C(=O)O[C@H]2[C@H]1CCC(/C=N/c1ncc(Br)cc1N)=C\CC[C@@]1(C)O[C@@H]21,29% (inactive)
13,CCCCC1=c2c([nH]c3ccc(OC)cc23)=NC2C=CC=NC12 (centres undefined),84.3% (inactive)
14,COc1ccc(-c2nc(C#N)c(NCC(c3ccc(Cl)cc3)N3CCCCC3)o2)cc1 (centres undefined),95.6% (inactive)
15,CCC[S@@](=O)c1ccc2nc(NC(=O)OC)[nH]c2c1,90.2% (inactive)
16,CCSc1nc(Cl)c(C#N)c(-c2ccc(F)cc2)n1,95.2% (inactive)
17,Cc1cccc(C)c1NC(=O)CN(CC(C)C)CC(O)COc1ccccc1 (centres undefined),85.2% (inactive)
18,CCOC(=O)c1ccc(Nc2ncnc3ccc(NC(=O)c4ccccc4)cc23)cc1,80.3% (inactive)

# Test system: SN12C renal
# Test: as above
# Settings: 10 µM unless noted
row,Structure (SMILES),growth
1,CCOC(=O)c1sc(/N=C2\NC(=O)/C(=C/c3ccc(N4CCN(C)CC4)cc3)S2)nc1C,111% (inactive)
2,Cc1cc(C)c2nc(Nc3nc(C)c(C)c(=O)[nH]3)nc(C)c2c1,20% (inactive)
3,CCOC(=O)C1=C(C)n2nc(CC#N)c(C#N)c2NC1c1ccc(Cl)cc1 (centres undefined),96.6% (inactive)
4,COc1ccc2oc(=O)cc(-c3nc4ccc(N)cc4[nH]3)c2c1,92.4% (inactive)
5,CCOC(=O)NCCc1nc2c([nH]1)c(=O)n(C)c(=O)n2C,101% (inactive)
6,NC(=O)C(O)(c1ccccc1)c1ccccc1,99% (inactive)
7,O=C1Nc2ccc(Cl)cc2/C1=N/c1nc(-c2ccc(F)cc2)cs1,54.8% (inactive)
8,Cc1nnc(/N=C2\NC(=O)/C(=C/c3ccsc3)S2)s1,99.7% (inactive)
9,N#Cc1ccc(C2C3=C(CCCC3=O)OC3=C2C(=O)c2ccccc2C3=O)cc1 (centres undefined),12.6% (inactive)
10,COCCOCCOCc1n(Cc2ccc3ccccc3c2)c2ccccc2[n+]1Cc1ccc2ccccc2c1,11.7% (inactive)
11,CC1(C)CC[C@]2(c3nnc(-c4ccncc4)o3)CC[C@]3(C)C(=CC[C@@H]4[C@@]5(C)CCC(=O)C(C)(C)[C@@H]5CC[C@]43C)[C@@H]2C1,79.7% (inactive)
12,O=c1[nH]c(-c2cccc(F)c2)cc2cc(F)ccc12,49.3% (inactive)
13,Cc1ccccc1NC(=O)c1sc2nc(C)c(C(C)O)cc2c1N (centres undefined),51.3% (inactive)
14,O=C1NN(c2ccccc2)C(c2ccc(Cl)cc2)N2CCC[C@H]12 (some centres undefined),105% (inactive)
15,COc1ccc(Nc2cc(NC(=O)CNc3cc(OC)c(Cl)c(OC)c3Cl)ncn2)cc1,89.2% (inactive)
16,O=C(Nc1nc(-c2ccccc2Cl)cs1)c1cc(-c2ccc(Br)cc2)nc2ccccc12,69.9% (inactive)
17,Cn1cc(-c2ccc3c(c2)ncn3-c2ccc(CC(=O)Nc3cc(C(C)(C)C)on3)cc2)cn1,13.1% (inactive)
18,CCOC(=O)CC[C@H](NC(=O)c1ccc(NC)c2ccccc12)C(=O)OCC,90.3% (inactive)
19,CCO/C=N/S(=O)(=O)c1cc2c(cc1Cl)NC=NS2(=O)=O,104% (inactive)

row,Structure (SMILES),growth
1,C#Cc1ccccc1NC(=O)c1sc2nc3c(cc2c1N)CCCCC3,98.2% (inactive)
2,COc1ccc(NC(=O)Nc2ccc(Nc3nc(C)cc(Nc4ccc(C)cc4)n3)cc2)cc1,-71% (active)
3,C[C@]12CC[C@@H]3c4ccc(O)cc4CC[C@H]3[C@@H]1C[C@H](O)C2,71.6% (inactive)
4,O=CN1N=C(c2ccc(Cl)cc2)CC1c1cccc(Nc2ccnc3cc(C(F)(F)F)ccc23)c1 (centres undefined),87.7% (inactive)
5,O=[N+]([O-])c1ccc(N=Nc2c(O)c(N=Nc3cc([N+](=O)[O-])cc([N+](=O)[O-])c3O)cc(N=Nc3cc(S(=O)(=O)O)cc4cc(S(=O)(=O)O)cc(O)c34)c2O)cc1,101% (inactive)
6,CCOCc1nc2ccccc2c(=O)[nH]1,98% (inactive)
7,Nc1n[nH]c2cccc(C#Cc3cccc(NC(=O)c4cc(N5CCOCC5)cc(C(F)(F)F)c4)c3)c12,57.6% (inactive)
8,COc1ccc2[nH]c(=O)c(/C=C/C(=O)c3ccccc3OC)cc2c1,8.57% (active)
9,N#Cc1c(-c2ccc(F)cc2)nc(N/N=C/c2cccc(O)c2)nc1N1CCOCC1,96.7% (inactive)
10,COc1ccc2[nH]c3nc4cnccc4cc3c2c1,101% (inactive)
11,COc1cc2c(cc1OC)C(Sc1ccc(Cl)cc1)c1c(nc(N)c(C#N)c1N)O2 (centres undefined),1.66% (active)
12,C=C1C(=O)O[C@H]2[C@H]1CCC(/C=N/c1ncc(Br)cc1N)=C\CC[C@@]1(C)O[C@@H]21,-24.8% (active)
13,CCCCC1=c2c([nH]c3ccc(OC)cc23)=NC2C=CC=NC12 (centres undefined),88.5% (inactive)
14,COc1ccc(-c2nc(C#N)c(NCC(c3ccc(Cl)cc3)N3CCCCC3)o2)cc1 (centres undefined),103% (inactive)
15,CCC[S@@](=O)c1ccc2nc(NC(=O)OC)[nH]c2c1,96.4% (inactive)
16,CCSc1nc(Cl)c(C#N)c(-c2ccc(F)cc2)n1,95.4% (inactive)
17,Cc1cccc(C)c1NC(=O)CN(CC(C)C)CC(O)COc1ccccc1 (centres undefined),104% (inactive)
18,CCOC(=O)c1ccc(Nc2ncnc3ccc(NC(=O)c4ccccc4)cc23)cc1,102% (inactive)
